According to PubChem BioAssay AID2313 (Broad Institute, 2010):
Screen size: about 22,000 compounds; about 460 (2.1%) were called active. Another 2% or so got no clear call; they are omitted.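 The calls were made as follows: active = mean inhibition across valid replicates above about 65% (limit read from the data); inconclusive = mean under the limit, yet half or more replicates past it; inactive = the rest.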 This excerpt belongs to a sample that is enriched for actives.

Experiment: Hedgehog pathway signaling inhibitors, primary screen, luminescence, Shh-LIGHT2 cells, Gli-luciferase (AID 2313);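 also: pathway switched on by Shh-conditioned medium diluted 1 in 25 in low serum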
Settings: Shh-LIGHT2 Gli-luciferase reporter, 30 h; active compounds read high

SMILES | inhibition
C[C@@H]1CCCCO[C@@H](CN(C)C(=O)CCC(F)(F)F)[C@@H](C)CN([C@H](C)CO)C(=O)c2cc(NC(=O)Nc3ccccc3)ccc2O1 | -0.845% (inactive)
C[C@H]1CN([C@@H](C)CO)C(=O)c2cccc(NC(=O)C3CC3)c2O[C@@H]1CN(C)S(=O)(=O)c1ccc(F)cc1 | -1.67% (inactive)
C[C@H]1CN([C@@H](C)CO)C(=O)Cc2cc(NC(=O)Nc3ccccc3)ccc2O[C@H]1CN(C)S(=O)(=O)c1cn(C)cn1 | -32.8% (inactive)
COc1ccc(S(=O)(=O)Nc2ccc3c(c2)CC(=O)N([C@H](C)CO)C[C@H](C)[C@H](CN(C)CC2CC2)O3)cc1 | -6.58% (inactive)
COc1ccc(S(=O)(=O)N(C)C[C@@H]2OCCCC[C@@H](C)Oc3ccc(NS(C)(=O)=O)cc3C(=O)N([C@H](C)CO)C[C@@H]2C)cc1 | 54.6% (inactive)
C[C@H](CO)N1C[C@H](C)[C@H](CN(C)Cc2ccc3c(c2)OCO3)Oc2c(cccc2N(C)C)C1=O | -27.6% (inactive)
CC(C)NC(=O)Nc1ccc2c(c1)C(=O)N([C@H](C)CO)C[C@H](C)[C@@H](CN(C)CC1CCCCC1)OCCCC[C@@H](C)O2 | -21.5% (inactive)
Oc1ccc(-n2cccc2)cc1 | 30.8% (inactive)
C[C@H](CO)N1C[C@H](C)[C@@H](CN(C)Cc2ccc(C(F)(F)F)cc2)Oc2c(NC(=O)NC3CCCCC3)cccc2C1=O | 23.9% (inactive)
Cc1ccc2nc(C)c3c(c2c1)N(c1ccccc1)CC3 | 34.9% (inactive)
C/C=C(/C)C(=O)O[C@H]1CC(C)(C)C[C@H]2C3=CCC4[C@@]5(C)CC[C@H](O[C@@H]6O[C@H](C(=O)O)[C@@H](O[C@@H]7O[C@H](CO)[C@H](O)[C@H](O)[C@H]7O[C@@H]7O[C@H](CO)[C@@H](O)[C@H](O)[C@H]7O)[C@H](O)[C@H]6O[C@@H]6O[C@@H](C)[C@H](O)[C@@H](O)[C@H]6O)C(C)(C)C5CC[C@@]4(C)[C@]3(C)[C@@H](OC(C)=O)[C@@H](O)[C@@]12COC(C)=O (some centres not stated) | 97.7% (active)
Cc1ccc(S(=O)(=O)Nc2ccc3c(c2)C(=O)N([C@H](C)CO)C[C@@H](C)[C@H](CN(C)Cc2ccccc2)O3)cc1 | 15.5% (inactive)
C=C1C(=O)O[C@H]2C3=C(C)C[C@H](OC(C)=O)C[C@]3(C)CC[C@@H]12 | -2.37% (inactive)
C[C@@H]1CN([C@@H](C)CO)C(=O)c2cc(NC(=O)Nc3ccc(C(F)(F)F)cc3)ccc2O[C@@H]1CN(C)Cc1ccncc1 | 10.7% (inactive)
C[C@H]1CN([C@@H](C)CO)C(=O)c2cccc(NS(=O)(=O)c3ccc(F)cc3)c2O[C@@H]1CN(C)CC1CC1 | -16.6% (inactive)
Cc1cc(C)n2nc(-c3ccc(C(C)(C)C)cc3)cc2n1 | -92.6% (inactive)
CCC/C=C/C(=O)OC1C(O)C23C(O)OC4(CCC5C6(C)CCC(OC7OC(C(=O)O)C(O)C(OC8OC(CO)C(O)C(O)C8OC8OC(C)C(O)C(O)C8OC8OCC(O)C(O)C8O)C7OC7OC(CO)C(O)C(O)C7O)C(C)(C)C6CCC5(C)C4(C)CC2OC(C)=O)C3CC1(C)C (configuration not stated) | 104% (active)
CC(C)NC(=O)N(C)C[C@H]1Oc2c(NS(=O)(=O)c3ccc(Cl)cc3)cccc2C(=O)N([C@@H](C)CO)C[C@H]1C | 3.77% (inactive)
CC(C)(O)C1=CCC23COC(C2)C(O)(C(=O)O)CCC13 (configuration not stated) | 12.8% (inactive)
COc1ccc(S(=O)(=O)Nc2ccc3c(c2)CC(=O)N([C@H](C)CO)C[C@@H](C)[C@@H](CN(C)S(=O)(=O)c2ccc(F)cc2)O3)cc1 | -24.3% (inactive)
C[C@@H]1CN([C@H](C)CO)C(=O)c2cccc(N(C)C)c2O[C@H]1CN(C)S(=O)(=O)c1cn(C)cn1 | 3.08% (inactive)
O=C(O)c1c(Br)c(Br)c(Br)c(Br)c1-c1c2ccc(=O)cc-2oc2cc(O)ccc12 | -5.58% (inactive)
Cc1ccc(S(=O)(=O)N(C)C[C@@H]2Oc3c(NC(=O)C4CC4)cccc3C(=O)N([C@H](C)CO)C[C@@H]2C)cc1 | 115% (active)
Cc1cccc(NC(=O)c2ccc(C)c(S(=O)(=O)N3CCCC3)c2)c1 | -48.9% (inactive)

SMILES | inhibition
O=C1C2CC3CC1CC(C(=O)O)(C3)C2 | -15.4% (inactive)
Cc1ccoc1CC[N+](C)(C)C | -11.8% (inactive)
C=C1C(=O)OC2/C=C(\C)CC3C=C(CC/C=C(\C)CCC12)C(=O)O3 (configuration not stated) | 39.9% (inactive)
O=c1n(Cc2ccccc2)c2ccccc2n1Cc1ccccc1 | 96.1% (active)
Cc1ccc(S(=O)(=O)N(C)C[C@@H]2Oc3c(NC(=O)C4CC4)cccc3C(=O)N([C@H](C)CO)C[C@H]2C)cc1 | -12.6% (inactive)
C[C@H](CO)N1C[C@H](C)[C@H](CN(C)CC2CCCCC2)Oc2ccc(NC(=O)C3CCCCC3)cc2C1=O | 21.2% (inactive)
Cc1noc(C)c1S(=O)(=O)N(C)C[C@@H]1Oc2c(NS(=O)(=O)c3cn(C)cn3)cccc2C(=O)N([C@H](C)CO)C[C@@H]1C | -16% (inactive)
CC1(C)C2CC[C@]3(C)C(C(=O)C=C4[C@@H]5C[C@@](C)(C(=O)O)CC[C@]5(C)CC[C@]43C)[C@@]2(C)CC[C@@H]1O (some centres not stated) | 66.5% (active)
COc1cc([C@H]2OC[C@H]3[C@@H]2CO[C@@H]3c2cc(OC)c(O[C@@H]3O[C@H](CO)[C@@H](O)[C@H](O)[C@H]3O)c(OC)c2)cc(OC)c1O | 2.06% (inactive)
COc1ccc(S(=O)(=O)N(C)C[C@H]2Oc3ccc(NC(=O)Nc4c(C)noc4C)cc3C(=O)N([C@@H](C)CO)C[C@@H]2C)cc1 | 14.6% (inactive)
Cc1ccc(-n2nnnc2-c2cnn(-c3ccccc3)c2C)cc1 | 88.7% (active)
CS(=O)(=O)c1sc(C(=O)NC(=S)Nc2ccc(OC(F)(F)F)cc2)c2c1C=CCC2 | 42.2% (inactive)
CC1(C)CC[C@]2(C(=O)O)CC[C@]3(C)C(=CCC4[C@@]5(C)CC[C@H](OC6O[C@H](CO)[C@@H](O)[C@H](O[C@@H]7O[C@H](CO)[C@@H](O)[C@H](O)[C@H]7O)[C@H]6O)C(C)(C)C5CC[C@]43C)[C@@H]2C1 (some centres not stated) | 107% (active)
C[C@@H]1CCCCO[C@H](CN(C)C(=O)NC2CCCCC2)[C@@H](C)CN([C@H](C)CO)C(=O)c2cc(NS(C)(=O)=O)ccc2O1 | -30.2% (inactive)
CCC(=O)O[C@]1(C(=O)CCl)[C@@H](C)CC2C3CCC4=CC(=O)C=C[C@]4(C)[C@@]3(F)[C@@H](O)C[C@@]21C (some centres not stated) | 79.4% (active)
O=C(CSc1nnc2n1CCCN2)c1ccccc1 | -28.2% (inactive)
COc1ccc(NC(=O)Nc2ccc3c(c2)CC(=O)N([C@H](C)CO)C[C@H](C)[C@H](CN(C)Cc2ccncc2)O3)cc1 | 32.2% (inactive)
Cc1noc(C)c1NC(=O)Nc1cccc2c1O[C@@H](CN(C)C(=O)Nc1ccc(C(F)(F)F)cc1)[C@@H](C)CN([C@@H](C)CO)C2=O | 1.09% (inactive)
Cc1ccc(S(=O)(=O)N(C)C[C@@H]2Oc3ccc(NS(=O)(=O)c4cn(C)cn4)cc3C(=O)N([C@@H](C)CO)C[C@H]2C)cc1 | -8.67% (inactive)
Cc1ccc(S(=O)(=O)Nc2cccc3c2O[C@@H](CN(C)S(=O)(=O)c2c(C)noc2C)[C@@H](C)CN([C@H](C)CO)C3=O)cc1 | -7.42% (inactive)
O=C(Oc1cccc(C(F)(F)F)c1)c1cc2ccc3ccccc3c2s1 | -31.9% (inactive)
C[C@H](CO)N1C[C@H](C)[C@@H](CN(C)Cc2ccc(Cl)c(Cl)c2)Oc2c(NC(=O)Nc3ccccc3)cccc2C1=O | -0.821% (inactive)
C[C@@H]1CC[C@]2(C(=O)O)CC[C@]3(C)C(=CCC4[C@@]5(C)CC[C@H](O)[C@](C)(C(=O)O)C5CC[C@]43C)C2[C@]1(C)O (some centres not stated) | -18.2% (inactive)
